KB-V1 cytotox – qHTS assay for MDR1-selective chemotherapeutics: Primary screen using the drug-selected MDR subline cells KB-V1 | KB-V1 MDR cells viability, CellTiter-Glo, 72 h | Potency, µM (doses to about 46.1 µM), actives largely listed as cytotoxic | 400,000 compounds, 3.4% hits | AID 1347076, 2019; also: potency is read from the fitted curve at half-maximal effect; nearly all actives have a fitted effect of over 60% in size
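Drug-selected KB-V1 cells, grown in DMEM lacking phenol red with 10% FBS, receive compound titrations; after three days at 37 degrees C, surviving cell ATP is quantified by CellTiter-Glo luminescence and responses normalized and curve-fitted.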
HT1080NT lethal – qHTS for induction of synthetic lethality in tumor cells producing 2HG: qHTS for the HT-1080-NT fibrosarcoma cell line; HT-1080-NT fibrosarcoma viability, CellTiter-Glo ATP luminescence, 48 h; Potency, µM (doses to about 46.1 µM), inactives show at the highest dose activity, negative = less viability, most hits filed as cytotoxic; 360,000 compounds, 1.6% hits; AID 686970, 2013;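 also: NT is the 2HG producing partner of a matched IDH1 knockdown line; potency is read from the fitted curve at half-maximal effect; 0% = DMSO-treated cells and -100% = media-only wells without cells; nearly all actives have a fitted effect of over 55% in size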
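Read-out is CellTiter-Glo luminescence after 10 minutes at room temperature, following 48 hours' compound treatment of HT-1080-NT cells (750 cells/well, RPMI, 5% FBS, 37 degrees C).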
HT1080 IDH1KD tx – qHTS for induction of synthetic lethality in tumor cells producing 2HG: qHTS for the HT-1080-IDH1KD cell line; HT-1080 IDH1 knockdown viability, ATP luminescence, 48 h; Potency, µM (highest dose often 46.1 µM), without a hit: at the highest dose activity, negative = toxicity, hits mostly cytotoxic; 360,000 compounds, 2% hits;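 also: potency is read from the fitted curve at half-maximal effect; 0% = DMSO wells and -100% = cell-free medium wells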
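Cytotoxicity counter-line: IDH1KD HT-1080, 48 h, CellTiter-Glo. Curves classed by r2, magnitude and activity.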
IL-1B inflam inh – qHTS for Inhibitors of Inflammasome Signaling: IL-1-beta AlphaLISA Primary Screen; THP-1 LPS/ATP IL-1B secretion, AlphaLISA, 16 h; stronger effect = lower value; activity change, % at 57.5 µM; 360,000 compounds, 4.7% hits; in the data active = activity change below about -50%; inconclusive = mostly about -30% to -49%
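THP-1 cells pretreated 1 hr with compounds (up to 57.5 uM final), then stimulated with LPS (250 ng/mL final) plus ATP (1.25 mM final); secreted IL-1B measured by AlphaLISA after 16 hr, decreased signal indicating inhibition.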
KB-3-1 tox – qHTS assay for MDR1-selective chemotherapeutics: Primary screen using the parental adenocarcinoma cell KB-3-1. KB-3-1 viability, CellTiter-Glo ATP luminescence, 72 h. Potency, µM (highest dose often 46.1 µM), actives largely listed as cytotoxic. 400,000 compounds, 1.4% hits; also: potency is read from the fitted curve at half-maximal effect; nearly all actives have a fitted effect of over 60% in size
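Parental KB-3-1 adenocarcinoma cells in phenol-red-free DMEM with 10% FBS were pin-treated with compounds at several concentrations, incubated 72 h at 37 °C, and viability read by CellTiter-Glo luminescence; concentration-effect curves were fitted after normalization.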
Numbers without * were called inactive; i = inactive; ? = inconclusive; . = no result given; ! = a repeat was not active. Shown are actives, neighbours in structure and some others; about 8.8% of the full set was active somewhere. Unless noted, calls follow the shape of the dose curve; as a rule, active = well fitted curve in the direction sought with a large enough effect; inconclusive = small, poorly fitted or top-dose-only effect, or another doubt; inactive = no such curve, though single readings can be large; an effect the other way counts as inactive or inconclusive. Unless noted, % is scaled to controls: 0 for no effect and ±100 for the full control effect.

SMILES | KB-V1 cytotox | HT1080NT lethal | HT1080 IDH1KD tx | IL-1B inflam inh | KB-3-1 tox
O=C(Cn1nc(-c2ccc(Cl)cc2)ccc1=O)N1CCN(c2ccccc2)CC1 | 21µM* | -4% | -14% | 7 | i
OC(COCC(F)(F)C(F)(F)C(F)(F)C(F)F)Cn1c2ccc(Cl)cc2c2cc(Cl)ccc21 (stereo not given) | 18µM* | ? | ? | -97* | ?
Cc1ccn2c(Nc3ccccc3C)c(-c3ccccn3)nc2c1 | ? | 15µM* | 9.2µM* | 0 | ?
CC(C)(C)c1sc(N)nc1-c1ccccc1 | i | ? | -20% | -102* | i
Cc1ccc(NS(=O)(=O)c2sc3ccc(Cl)cc3c2C)cc1 | i | ? | ? | -85* | i
COc1ccc2c(CNCc3ccc(C)o3)c(C(=O)O)n(Cc3ccccc3C)c2c1 | i | . | . | . | i
CC(=O)c1sc(N/N=C2\CC3CCC2(C)C3(C)C)nc1C (stereo not given) | ? | 23µM* | ? | 9 | i
CCOC(=O)c1sc(NC(=O)c2ccc(Cl)s2)cc1C | i | 13% | 12% | ? | i
O=C(NC1CCCCC1)C(c1ccco1)N(CCc1ccccc1)C(=O)C(F)(F)F (stereo not given) | 7.3µM* | 0% | -15% | 17 | ?
CC1CC(C)CN(C(=O)CNS(=O)(=O)c2ccc(Br)s2)C1 (stereo not given) | i | -17% | 3% | -1 | i
COc1ccc(C(=O)Nc2ccc(N3CCOCC3)cc2)cc1OC | 16µM* | ? | ? | -9 | ?
CC(C)(C)c1cc(C(=O)CCN2CCOCC2)cc(C(C)(C)C)c1O | ? | ? | ? | -101* | i
NC(Cc1ccc(F)cc1)c1csc(Nc2ccc(C(=O)c3ccccc3)cc2)n1 (stereo not given) | ? | ? | 15µM* | . | ?
CC1=CC(C)C(C[N+]2(C)CCCCC2)C(C)C1 (stereo not given) | i | 3% | 3% | -11 | i
CN(C)CC1CCC/C(=C\c2ccc(OC(=O)c3ccc(Cl)cc3)cc2)C1=O (stereo not given) | 21µM* | ? | 2.9µM* | -100* | ?
CCOc1ccc(NC(=O)c2cccc3ccccc23)cc1 | 5.8µM* | -4% | -20% | -2 | ?
COc1cc(C2c3c(-c4cc(Cl)c(C)cc4O)n[nH]c3C(=O)N2Cc2cccnc2)ccc1O (stereo not given) | ? | 3% | -14% | -59* | i
COc1cccc2sc(N(Cc3cccnc3)C(=O)COc3ccccc3)nc12 | i | . | . | . | i
Cc1cc(C(=O)Nc2ccc(Nc3ccccc3)cc2)ccc1[N+](=O)[O-] | ? | -25% | ? | -65* | ?
O=C(NC(=S)Nc1ccc(Cc2ccncc2)cc1)c1ccccc1F | ? | -22% | -18% | -74* | i
COCCNC(=O)CSc1nc2cc(OC)c(OC)cc2c(=O)n1Cc1ccc(OC)cc1 | 2.6µM* | 2% | 0% | 9 | i
Cc1ccc(N2CCN(C(=O)CNS(=O)(=O)c3ccc(Br)s3)CC2C)cc1 (stereo not given) | 2.3µM* | 4% | 0% | ? | ?
Cc1ccc(OCC(=O)c2cc(C)n(CC(F)(F)F)c2C)c([N+](=O)[O-])n1 | ? | -9% | ? | 13 | ?
C1=CN2CC=Cc3cc(/C=C/c4ccnc5ccccc45)cc(c32)C1 | i | . | . | . | i
Cc1cc(Nc2ccc([N+](=O)[O-])cc2)nc2ccccc12 | i | ? | ? | 0 | i
SMILES | KB-V1 cytotox | HT1080NT lethal | HT1080 IDH1KD tx | IL-1B inflam inh | KB-3-1 tox
Cc1nn(-c2ccccc2)c(C)c1NC(=O)COc1ccc(C#N)cc1 | 18µM* | 8% | 3% | 16 | i
O=C1Nc2ccc(I)cc2C1=Cc1cc(Br)c(O)c(Br)c1 | i | . | . | . | i
CCc1ccc(Nc2ncccc2C#N)cc1 | i | -8% | -3% | -59* | i
Cc1cccnc1Nc1nc(-c2ccccc2)cs1 | i | -21% | -11% | 40 | i
O=C(c1ccc(Cl)c(S(=O)(=O)N2CCCCCC2)c1)N1CCN(c2ccccc2O)CC1 | ? | -23% | -28% | -68* | i
O=S(=O)(Nc1nc2ccccc2nc1-[n+]1cccc(N=C([O-])c2ccc(Cl)cc2)c1)c1ccccc1 | i | 1% | 2% | -73* | i
Cc1ccc(N2CCN(C(=O)c3cc(-c4ccc(F)cc4)[nH]c3C)CC2C)cc1 (stereo not given) | ? | 23µM* | 18µM* | -59* | ?
CN(C)CCCNc1ccc(-c2n[nH]c(=O)c3ccccc23)cc1[N+](=O)[O-] | i | -13% | -11% | -13 | i
COc1c(-c2ccc([N+](=O)[O-])cc2[N+](=O)[O-])c(=O)n(C)c(=O)n1C | i | -6% | -4% | 0 | i
CCOc1ncccc1C(=O)OC(C)C(=O)Nc1ccc(Cl)cn1 (stereo not given) | i | 4% | 0% | 27 | i
CC1(C)Oc2ccc(C(=O)N/N=C/c3ccc(O)cc3)cc2NC1=O | ? | ? | ? | -6 | i
Cc1ccc(C(=O)NNC(=S)NC(=O)c2ccc(Cl)cc2)cc1 | i | -28% | ? | 70 | ?
CC1(C)Cc2c(sc(NC(=O)c3ccc(C(=O)c4ccccc4)cc3)c2C#N)C(C)(C)N1 | i | -13% | -17% | i | ?
CCOC(=O)C1=C(C)NC2=C(C(=O)CC(c3cccs3)C2)C1c1cccs1 (stereo not given) | 15µM* | ? | 15µM* | ? | 5.8µM*
Cc1ccc(C2=CC(c3ccccc3)n3ncnc3N2)c(C)c1 (stereo not given) | i | 9% | 9% | 22 | i
O=C(Nc1ccccc1)N1CCN(c2nc3ccccc3s2)CC1 | i | 6% | 2% | 0 | i
O=C(NN=Cc1cc(Cl)ccc1[N+](=O)[O-])c1ccco1 | 15µM* | 1% | 15% | 25 | i
COc1ccc(-c2csc(C(NC(C)=O)c3cccc(OC)c3)n2)cc1 (stereo not given) | i | 12% | 13% | 22 | i
Cc1cc(-c2ccc(S(=O)(=O)Nc3ccc(Cl)cc3)cc2)on1 | i | . | . | . | i
CCCOc1ccc(/C=N/NC(=S)Nc2ccccc2[N+](=O)[O-])c(O)c1 | i | 9.2µM* | 15µM* | -1 | i
OCCN1CCN(CCCN2c3ccccc3Sc3ccc(Cl)cc32)CC1 | ? | ? | ? | 0 | i

Assay outcomes (PubChem)
